Rab9 promoter act = activators of Rab9 promoter. Huh7 Rab9 promoter-luciferase reporter, luminescence, 24 h. Potency, µM (series often up to 9.22 µM), for inactives: at the highest dose activation, negative = inhibition, most hits filed as activators. actives 2.8% (n = 320,000). AID 485297; further: % of control where 0% means no effect; nearly all actives have a fitted effect of over 60% in size
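Stable Rab9-luc Huh7, 1500 cells/well, 2 h settle; cmpd in DMSO, 24 h, 37 °C/5% CO2; luciferase reagent 10 min RT; luminescence.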
FLuc counter = firefly luciferase modulation, counter-screen for miR-21 project; P08659; purified FLuc, Km substrates, luminescence inhibition; Potency, µM (highest dose often 57.5 µM), inactives show at the highest dose activity change, negative = inhibition, usual class: inhibitors; actives 6.9% (n = 360,000); AID 588342;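 further: plate controls were vehicle for no effect and reference inhibitor for full effect; nearly all actives have a fitted effect of over 55% in size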
Target sequence (P08659 whole entry, looked up): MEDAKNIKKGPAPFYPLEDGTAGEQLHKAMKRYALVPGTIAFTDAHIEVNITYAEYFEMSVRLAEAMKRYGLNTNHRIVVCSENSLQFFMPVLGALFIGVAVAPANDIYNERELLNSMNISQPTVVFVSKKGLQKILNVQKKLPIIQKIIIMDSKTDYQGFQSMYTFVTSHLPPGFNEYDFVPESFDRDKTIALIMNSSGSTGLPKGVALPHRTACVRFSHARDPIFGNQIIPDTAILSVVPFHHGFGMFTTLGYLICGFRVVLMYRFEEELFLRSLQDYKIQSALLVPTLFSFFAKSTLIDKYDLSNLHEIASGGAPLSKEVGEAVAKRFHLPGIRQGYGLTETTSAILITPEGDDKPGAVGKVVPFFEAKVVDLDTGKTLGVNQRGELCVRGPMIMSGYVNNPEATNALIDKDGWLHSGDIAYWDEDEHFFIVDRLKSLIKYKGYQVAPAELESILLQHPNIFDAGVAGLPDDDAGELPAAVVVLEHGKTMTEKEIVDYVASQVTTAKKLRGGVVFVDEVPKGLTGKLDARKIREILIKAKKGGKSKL
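Biochemical qHTS of compounds, final roughly 60 µM downward over six points, against 10 nM purified firefly luciferase using Km concentrations of substrates (10 uM D-luciferin, 10 uM ATP) in Tris acetate pH 7.5 buffer; luminescence output.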
SMN2 splice up = increases expression of the SMN2 splice variant; HEK293 SMN2-luciferase splicing reporter, luminescence, 30-36 h; Potency, µM (titrated, usually from 46.1 µM), without a hit: at the highest dose activity change, positive = activation, actives largely listed as activators; actives 2.8% (n = 210,000); AID 1458; further: % of control where 0% means no effect; nearly all actives have a fitted effect of over 55% in size
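HEK293 cells carry an SMN2 minigene-luciferase reporter in which exon 7 inclusion puts luciferase in frame. Cells were seeded at 2000 cells/well, attached for 10-12 hours, then exposed to compounds for 30-36 hours at 37C before ONE-Glo luminescence.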
NPC1 promoter act = activates the NPC1 promoter | Huh7 NPC1 promoter luciferase reporter, 24 h | Potency, µM (series often up to 9.22 µM), without a hit: top-dose activation, actives largely listed as activators | actives 2.4% (n = 320,000); further: % of control where 0% means no effect; nearly all actives have a fitted effect of over 60% in size
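Cells: Huh7 expressing luciferase under the NPC1 promoter, 1500/well. Seeded 2 h, compound added, incubated 24 h at 37 °C. Luciferase reagent, 10 min ambient, then luminescence.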
ELG1 genotox = induces genotoxicity in HEK293T cells with luciferase-tagged ELG1; HEK293T ELG1-luciferase reporter, luminescence, 16 h; actives 1.3% (n = 330,000); AID 504466; Potency, µM (titrated, usually from 46 µM), inactives show top-dose activity change, positive = activation, usual class: activators; further: % of control where 0% means no effect; nearly all actives have a fitted effect of over 60% in size
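Reporter readout depends on ELG1 protein level, which increases with genetic stress. After 16 hr compound exposure at 37 °C, luciferase activity was quantified using ONE-Glo.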
* hit, by the source's call; ? = inconclusive; nt = no result shown; [ ] = another dose, or the depositor's remark. Rows were chosen to be rich in hits. Some 7.5% of all compounds tested hit in one or more screens of this group. The call rests on the fitted dose curve; in most records, active means well fitted curve in the direction sought with a large enough effect; inconclusive means small, poorly fitted or top-dose-only effect, or another doubt; inactive means no such curve, though single readings can be large; an effect the other way counts as inactive or inconclusive. Potency means the concentration at half of the fitted maximal effect.

SMILES	Rab9 promoter act	FLuc counter	SMN2 splice up	NPC1 promoter act	ELG1 genotox
Cc1ccc(NC(=S)NC(=O)/C=C/c2ccco2)c(O)c1	13%	?	14%	-3%	6%
O=C(CSc1nnc2c(n1)[nH]c1ccc(F)cc12)NCc1ccc(F)cc1	-1%	0%	nt	-2%	4%
CC(c1ccccc1)n1cnc2ccccc2c1=O (configuration not stated)	-1%	2%	nt	-1%	2%
CCCCOC(=O)n1c(=S)oc2cc(Cl)ccc21	-6%	17µM*	-11%	0%	1%
Cc1nn(C(C)C(=O)N2CCc3ccccc32)c(C)c1[N+](=O)[O-] (configuration not stated)	-3%	-1%	3%	-2%	1%
c1ccc2oc(-c3ccn[nH]3)cc2c1	3.2µM*	8.5µM*	nt	2.8µM*	?
Nc1ccccc1SCC(=O)N1CCc2ccccc21	?	17µM*	68%	?	?
CN(C)C(=O)COc1ccc2cc(-c3ccccc3)c(=O)oc2c1	2µM*	?	18µM*	4µM*	?
Cc1ccc(C(=O)Nc2ccccc2N2CCCC2)cc1	1%	-1%	nt	-1%	-4%
COc1cccc(/C=N/n2c(=S)n(C)c3ccccc32)c1OC	-5%	11µM*	-25%	-3%	3%
COc1cc2cc(CN(CCc3ccccc3C)C(=S)NCCCN(C)C)c(=O)[nH]c2cc1OC	-1%	0%	-1%	-3%	0%
CC12CCC(=O)N1C(C(=O)NNC(=O)COc1ccc(Br)cc1)CS2 (configuration not stated)	-3%	-5%	nt	-1%	-11%
O=C(NCc1ccccc1)C1CC(=O)N(C2CCCCC2)C1 (configuration not stated)	3%	5%	nt	-2%	2%
Cn1c(/C(C#N)=C/c2cccc(O)c2)nc2ccccc21	?	13µM*	?	28%	?
CCC(NC(=O)c1ccccc1NC(=O)c1ccc(C)cc1)C(=O)O (configuration not stated)	20%	13µM*	2%	10%	?
COc1cc(NC(=O)C2CCN(c3nc4ccccc4nc3C(F)(F)F)CC2)cc(OC)c1	nt	2%	nt	nt	nt
C=CCNC(=O)c1cnn(-c2ccccc2)c1-c1ccccc1	-1%	-2%	nt	-2%	-5%
CCOC(=O)c1c(NC(=O)c2ccccc2C(=O)O)sc2c1CCCC2	6%	0%	nt	-7%	0%
O=C(CSc1nnc(-c2cccnc2)o1)Nc1ccccc1F	3.2µM*	-1%	nt	3.2µM*	?
COc1ccc(-c2noc(-c3ccc(NCc4cccnc4)c([N+](=O)[O-])c3)n2)cc1	nt	-15%	nt	nt	nt
CCOC(=O)c1ccc(Nc2nc3nonc3nc2Nc2cccc(C)c2C)cc1	nt	?	-42%	nt	nt
COc1cccc2cc(-c3ccccc3)c(=O)oc12	2.8µM*	8.5µM*	11µM*	2.5µM*	?
Cc1csc(NC(=O)c2ccc3c(=O)n4c(nc3c2)CCCCC4)n1	1.1µM*	8.5µM*	nt	3.5µM*	16%
Cc1ccc2nc(-c3ccc(-c4cccc(Cl)c4)cc3)c(NCc3ccccc3)n2c1	-1%	?	nt	2%	-2%
O=C1NC(=S)S/C1=C\C=C\c1ccc([N+](=O)[O-])o1	-49%	24µM*	nt	-43%	?

Source: PubChem
